# Source: PubChem BioAssay (Tox21)
# A number with no mark means an inactive call. Records with an inconclusive call do not appear. Entries that show only a call come without a potency. The source made the active and inactive calls. Unless noted, calls follow the shape of the dose curve; as a rule, active = well fitted curve in the direction sought with a large enough effect in the repeat runs; inconclusive = weak or mixed curves; inactive = no such curve, though single readings can be large; an effect the other way counts as inactive or inconclusive.
# Columns and labels:
# [1] = qHTS assay to test for compound auto fluorescence at 535 nm (green) in HEK293 cells (AID 720680)
# [2] = qHTS assay to test for compound auto fluorescence at 460 nm (blue) in HEK293 cell free culture (AID 720681)
# Summary of the method: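 Blue fluorescence (Ex 405/Em 460 nm, triamterene-equivalent) was read immediately after pin transfer of compound or DMSO into medium (DMEM, 10% FBS) without cells.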
# [3] = qHTS assay to test for compound auto fluorescence at 535 nm (green) in HEK293 cell free culture (AID 720682)
# Summary of the method: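 Cell-free medium (DMEM, 10% FBS) receives compound or DMSO by pintool. Plate read directly at Ex 485/Em 535 nm. Signal converted to fluorescein equivalency.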
# [4] = qHTS assay to test for compound auto fluorescence at 590 nm (red) in HEK293 cell free culture (AID 720683)
# Summary of the method: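 Red-channel autofluorescence of compounds in culture medium (DMEM, 10% FBS), no cells, measured at 540/590 nm. Rose Bengal sodium is the reference fluorophore for equivalence.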
# [5] = qHTS assay to test for compound auto fluorescence at 590 nm (red) in HepG2 cell free culture (AID 720684)
# Summary of the method: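 No cells present: MEM + 10% FBS only. Compound pinned in, red label read (540/590 nm). Activity = fluorescence equivalent to Rose Bengal sodium.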
# [6] = qHTS assay to test for compound auto fluorescence at 460 nm (blue) in HepG2 cell free culture (AID 720685)
# Summary of the method: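 Cell-free plates of MEM plus 10% FBS received 23 nL compound or DMSO vehicle; blue-channel (405/460 nm) intensity scored against triamterene as reference fluorophore.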
# [7] = qHTS assay to test for compound auto fluorescence at 535 nm (green) in HepG2 cell free culture (AID 720686)
# [8] = qHTS assay to test for compound auto fluorescence at 460 nm (blue) in HepG2 cells (AID 720687)
# Summary of the method: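 Blue-channel autofluorescence (Ex/Em 405/460 nm, triamterene-equivalent) was measured after 1 hr compound exposure at 37 C, 5% CO2. Cells were HepG2, plated overnight at 37 C in MEM plus 10% FBS.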
# [9] = target: Glucocorticoid receptor (Homo sapiens) (UniProt P04150); assay: qHTS assay to identify small molecule agonists of the glucocorticoid receptor (GR) signaling pathway (AID 720691; active = well fitted activation curve with a large enough effect in the signal ratio in the repeat runs, not every such curve was filed as active; the % refers to the signal ratio)
# Summary of the method: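 Cells: GR-bla HeLa, endogenous GR with stably integrated GRE-beta-lactamase reporter. Treatment 18 h, 37 C, compounds delivered in DMSO. Detection via LiveBLAzer B/G FRET substrate, 2 h RT, fluorescence intensity.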
# [10] = qHTS assay for identifying genotoxic compounds that show differential cytotoxicity against isogenic chicken DT40 cell lines with known DNA damage response pathways - wild type cell line (AID 743012); also: nearly all actives have a fitted effect of over 60% in size; also: potency is read from the fitted curve at half-maximal effect
# Summary of the method: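 Luminescent ATP viability signal (CellTiter-Glo, 30 min RT) recorded after wild type DT40 cells were incubated with compounds for 40 h at 37 C/5% CO2.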
# [11] = qHTS assay for identifying genotoxic compounds that show differential cytotoxicity against isogenic chicken DT40 cell lines with known DNA damage response pathways - Rev3 mutant cell line (AID 743014); also: nearly all actives have a fitted effect of over 55% in size; also: potency is read from the fitted curve at half-maximal effect
# [12] = qHTS assay for identifying genotoxic compounds that show differential cytotoxicity against isogenic chicken DT40 cell lines with known DNA damage response pathways - Rad54/Ku70 mutant cell line (AID 743015); also: nearly all actives have a fitted effect of over 60% in size; also: potency is read from the fitted curve at half-maximal effect
# [13] = qHTS assay to identify small molecule antagonists of the androgen receptor (AR) signaling pathway - cell viability counter screen (AID 743033; also: nearly all actives have a fitted effect of over 45% in size)
# [14] = target: Androgen receptor (Homo sapiens) (UniProt P10275); assay: qHTS assay to identify small molecule agonists of the androgen receptor (AR) signaling pathway using the MDA cell line (AID 743040; also: nearly all actives have a fitted effect of over 20% in size)
# Summary of the method: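 Stable MMTV-luciferase reporter in MDA-kb2 cells; note the promoter carries GR as well as AR response elements. 16 h compound treatment, 37C, 0% CO2; ONE-Glo luminescence endpoint.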
# [15] = qHTS assay to identify small molecule antagonists of the androgen receptor (AR) signaling pathway using the MDA cell line - cell viability counter screen (AID 743041; also: nearly all actives have a fitted effect of over 45% in size)
# Summary of the method: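 Using the breast carcinoma line MDA-kb2 AR-luc, test chemicals were co-incubated with R1881 for 16 h; CellTiter-Fluor reagent, added at 15.5 h, provided a fluorescence measure of live cells.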
# [16] = qHTS assay to identify small molecule antagonists of the glucocorticoid receptor (GR) signaling pathway - cell viability counter screen (AID 720693); also: nearly all actives have a fitted effect of over 55% in size
# [17] = target: Glucocorticoid receptor (Homo sapiens) (UniProt P04150); assay: qHTS assay to identify small molecule antagonists of the glucocorticoid receptor (GR) signaling pathway (AID 720692; active = well fitted inhibition curve with a large enough effect in the signal ratio in the repeat runs, not every such curve was filed as active; the % refers to the signal ratio)
# Summary of the method: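 Quantitative HTS in antagonist format: HeLa cells expressing endogenous GR and a stably integrated GRE-bla reporter, stimulated with 5 nM dexamethasone (final) alongside test compounds for 18 h.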
# [18] = target: Androgen receptor (Homo sapiens) (UniProt P10275); assay: qHTS assay to identify small molecule antagonists of the androgen receptor (AR) signaling pathway using the MDA cell line (AID 743042; also: nearly all actives have a fitted effect of over 55% in size)
# Summary of the method: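 Antagonist mode: compounds plus R1881 agonist added to MDA-kb2 AR-luc cells, incubated 16 h at 37C. Luciferase reporter luminescence quantified, with multiplexed CellTiter-Fluor readout for cell viability.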
# [19] = target: Androgen receptor (Homo sapiens) (UniProt P10275); assay: qHTS assay to identify small molecule antagonists of the androgen receptor (AR) signaling pathway (AID 743035; active = well fitted inhibition curve with a large enough effect in the signal ratio in the repeat runs, not every such curve was filed as active; the % refers to the signal ratio)
# Summary of the method: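 Quantitative HTS of the Tox21 10K library used HEK293 AR-UAS-bla cells stimulated with R1881 alongside compound for 16 h at 37C, followed by beta-lactamase FRET detection (LiveBLAzer B/G, 2 h, RT).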
# Chain of Glucocorticoid receptor (Homo sapiens) (P04150 whole entry, looked up): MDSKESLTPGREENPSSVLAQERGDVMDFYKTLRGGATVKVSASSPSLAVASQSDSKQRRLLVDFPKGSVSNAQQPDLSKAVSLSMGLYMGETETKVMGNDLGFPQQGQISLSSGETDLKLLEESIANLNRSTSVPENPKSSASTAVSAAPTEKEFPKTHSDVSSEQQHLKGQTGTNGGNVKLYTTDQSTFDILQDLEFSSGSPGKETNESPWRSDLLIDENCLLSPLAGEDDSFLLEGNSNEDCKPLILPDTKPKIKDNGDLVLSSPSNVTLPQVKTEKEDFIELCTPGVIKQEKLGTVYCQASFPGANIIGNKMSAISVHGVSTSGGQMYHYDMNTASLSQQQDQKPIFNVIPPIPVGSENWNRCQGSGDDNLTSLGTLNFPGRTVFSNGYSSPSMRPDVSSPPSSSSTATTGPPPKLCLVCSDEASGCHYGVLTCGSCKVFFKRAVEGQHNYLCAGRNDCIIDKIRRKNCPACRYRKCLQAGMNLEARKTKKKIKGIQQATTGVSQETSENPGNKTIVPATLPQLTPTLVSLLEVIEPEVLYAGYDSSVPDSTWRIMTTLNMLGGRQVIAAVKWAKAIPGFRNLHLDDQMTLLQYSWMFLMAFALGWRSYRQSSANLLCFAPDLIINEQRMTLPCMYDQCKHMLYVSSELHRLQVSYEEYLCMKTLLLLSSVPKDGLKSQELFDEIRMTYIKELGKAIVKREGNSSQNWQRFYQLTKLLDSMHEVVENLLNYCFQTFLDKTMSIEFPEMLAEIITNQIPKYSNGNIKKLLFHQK
# Chain of Androgen receptor (Homo sapiens) (P10275 whole entry, looked up): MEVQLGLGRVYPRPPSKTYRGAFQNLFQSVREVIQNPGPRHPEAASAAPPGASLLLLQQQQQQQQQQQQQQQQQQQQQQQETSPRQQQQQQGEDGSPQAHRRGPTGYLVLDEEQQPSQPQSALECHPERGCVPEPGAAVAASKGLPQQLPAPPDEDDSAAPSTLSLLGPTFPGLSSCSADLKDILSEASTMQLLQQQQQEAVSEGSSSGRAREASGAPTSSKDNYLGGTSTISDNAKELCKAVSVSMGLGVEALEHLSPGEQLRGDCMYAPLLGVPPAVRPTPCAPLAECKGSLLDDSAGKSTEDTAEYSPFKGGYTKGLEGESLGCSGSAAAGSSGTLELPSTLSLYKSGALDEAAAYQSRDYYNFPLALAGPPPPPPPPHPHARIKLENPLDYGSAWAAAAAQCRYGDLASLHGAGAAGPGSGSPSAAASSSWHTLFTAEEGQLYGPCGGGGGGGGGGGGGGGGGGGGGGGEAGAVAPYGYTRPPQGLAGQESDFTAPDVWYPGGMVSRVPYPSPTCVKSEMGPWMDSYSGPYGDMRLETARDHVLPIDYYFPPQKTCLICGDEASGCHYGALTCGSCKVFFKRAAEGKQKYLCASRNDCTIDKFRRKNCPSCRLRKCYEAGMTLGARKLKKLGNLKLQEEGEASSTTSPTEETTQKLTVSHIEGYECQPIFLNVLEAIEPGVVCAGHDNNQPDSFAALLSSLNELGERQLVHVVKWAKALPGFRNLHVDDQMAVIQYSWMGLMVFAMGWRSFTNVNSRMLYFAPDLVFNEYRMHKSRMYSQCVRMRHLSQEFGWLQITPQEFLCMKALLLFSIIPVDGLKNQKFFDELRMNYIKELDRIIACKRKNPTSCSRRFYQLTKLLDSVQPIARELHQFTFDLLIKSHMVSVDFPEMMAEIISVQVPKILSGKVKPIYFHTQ
SMILES,outcome [1],Potency [2],outcome [3],outcome [4],outcome [5],outcome [6],outcome [7],outcome [8],Potency [9],Potency [10],Potency [11],Potency [12],Potency [13],outcome [14],Potency [15],Potency [16],Potency [17],Potency [18],Potency [19]
Clc1cccc(C(c2ccc3nc[nH]c3c2)n2ccnc2)c1 (stereo not drawn),inactive,inactive,inactive,inactive,inactive,inactive,inactive,inactive,inactive,21.1 µM (active),26.6 µM (active),26.6 µM (active),inactive,inactive,inactive,–,–,–,–
CCCCOC(=O)C(C)Oc1ccc(Oc2ccc(C(F)(F)F)cn2)cc1 (stereo not drawn),inactive,inactive,inactive,inactive,inactive,inactive,inactive,inactive,inactive,–,–,–,inactive,–,inactive,–,–,–,–
O=[N+]([O-])c1ccccc1CCO,inactive,inactive,inactive,inactive,inactive,inactive,inactive,inactive,inactive,inactive,inactive,inactive,inactive,–,–,inactive,–,–,–
CC(=O)Oc1cccc2c1C(=O)c1c(OC(C)=O)cc(C(=O)O)cc1C2=O,inactive,inactive,inactive,inactive,inactive,inactive,inactive,inactive,–,inactive,–,inactive,inactive,inactive,–,inactive,inactive,inactive,–
Nc1ncnc2c1ncn2[C@@H]1O[C@H](CO)[C@@H](O)[C@H]1O,inactive,inactive,inactive,inactive,inactive,inactive,inactive,inactive,inactive,inactive,inactive,–,–,–,inactive,inactive,–,–,–
CO[C@@H]1[C@@H](O[C@@H]2O[C@H](C)[C@@H](O[C@H]3C[C@@](C)(O)[C@@H](O)[C@H](C)O3)[C@H](N(C)C)[C@H]2O)[C@@H](CC=O)C[C@@H](C)[C@@H](O[C@@H]2CC[C@H](N(C)C)[C@@H](C)O2)/C=C/C=C/C[C@@H](C)OC(=O)C[C@H]1OC(C)=O,inactive,inactive,inactive,inactive,inactive,inactive,inactive,inactive,inactive,8.41 µM (active),6.68 µM (active),7.5 µM (active),inactive,–,–,inactive,–,–,–
CCCc1ccc(OC)cc1,inactive,inactive,inactive,inactive,inactive,inactive,inactive,inactive,inactive,inactive,–,inactive,inactive,inactive,inactive,–,inactive,inactive,inactive
CCc1ccc(C(=O)C(C)CN2CCCCC2)cc1 (stereo not drawn),inactive,inactive,inactive,inactive,inactive,inactive,inactive,inactive,inactive,11.9 µM (active),11.9 µM (active),16.8 µM (active),inactive,–,–,–,inactive,–,–
COC(=O)C(C)(C)C,inactive,inactive,inactive,inactive,inactive,inactive,inactive,inactive,inactive,inactive,inactive,inactive,inactive,–,inactive,–,inactive,–,–
